From PubChem BioAssay (Tox21) come the findings set out here.

Records with an inconclusive call do not appear. A number with no mark means an inactive call. Activity calls are given as the source filed them. Calls follow the shape of the full dose curve.
% is scaled to controls: 0 for no effect and ±100 for the full control effect; potency is read from the fitted curve at half-maximal effect.

Sequence of 5-hydroxytryptamine receptor 2A (Homo sapiens) (P28223 whole entry, looked up): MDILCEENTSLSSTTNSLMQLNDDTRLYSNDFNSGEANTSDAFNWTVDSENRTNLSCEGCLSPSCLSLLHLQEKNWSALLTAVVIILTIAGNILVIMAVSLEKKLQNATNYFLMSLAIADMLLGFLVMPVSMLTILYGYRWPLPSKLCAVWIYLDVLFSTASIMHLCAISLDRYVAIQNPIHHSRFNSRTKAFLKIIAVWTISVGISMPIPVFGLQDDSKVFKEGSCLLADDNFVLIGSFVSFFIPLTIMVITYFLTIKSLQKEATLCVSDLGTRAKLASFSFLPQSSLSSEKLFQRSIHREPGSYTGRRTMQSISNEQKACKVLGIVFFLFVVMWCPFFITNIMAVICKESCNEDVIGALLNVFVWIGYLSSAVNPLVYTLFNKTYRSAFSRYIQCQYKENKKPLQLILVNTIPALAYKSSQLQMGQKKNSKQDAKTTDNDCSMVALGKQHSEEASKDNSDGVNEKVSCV

The assay has as its target 5-hydroxytryptamine receptor 2A (Homo sapiens) (UniProt P28223). Description: 5-hydroxytryptamine receptor 2A (HTR2A) small molecule antagonists, cell-based qHTS assay (AID 1963586). Also: nearly all actives have a fitted effect of over 45% in size. To be noted: HTR2A-CHO cells, DOI-induced calcium flux, fluorescence; series mostly up to 61.5 µM; activity, negative = inhibition: at the top concentration. The text has this:
National Center for Advancing Translational Sciences [NCATS]
Division of Preclinical Innovation [DPI]
U.S. Environmental Protection Agency [EPA]
National Institutes of Environmental Health Sciences [NIEHS]
National Toxicology Program [NTP]
U.S. Food and Drug Administration [FDA]
The HTR2A receptor is a subtype of the 5-HT2 receptor that belongs to the serotonin receptor family and is a G protein-coupled receptor (GPCR). The HTR2A-CHO cell line stably expressing human 5-hydroxytryptamine receptor 2A (HTR2A) can be used for screening antagonists of interactions between 5-HT2 and its ligands. The HTR2A-CHO calcium flux assay is a homogeneous fluorescence-based assay for detecting the intracellular calcium level using FDSS kinetic plate reader system.
Tox21 Assay Protocol Summary:
HTR2A-CHO cells were dispensed at 2000 cells/3uL/well in 1536-well black-clear bottom plates using a Multidrop Dispenser. After the assay plates were incubated at a 37 C/5% CO2 incubator for 18 h, 3 uL of Dye Loading Buffer was transferred to the assay plate by a Flying Reagent Dispenser. The assay plates were incubated at 37 C for 1h. For antagonist mode, 23 nL of compounds dissolved in DMSO, positive controls or DMSO only was transferred to the assay plate by a pin tool. After 5 min incubation at room temperature, 1.5 uL of 4-Iodo-2,5-dimethoxy-alpha-methylbenzeneethanamine hydrochloride (DOI) at 4nM was added to each well. The fluorescence intensity in the plates was measured using FDSS 7000EX kinetic plate reader for 3 min at 1 sec intervals.
For `COC(=O)c1cc(C(=O)OC)cc(S(=O)(=O)O)c1`, the “activity, negative = inhibition” value was 63.7%.
With `C=C(C)C(=O)OCCCCCCCCCCOC(=O)C(=C)C`, the “activity, negative = inhibition” value is -3.47%.
Still for that read-out and setting: next, `CCCCC(CC)COC(=O)CCCCCCCCC(=O)OCC(CC)CCCC` (stereo not given): -2.42%.
On to `CCOC(=O)CC#N`, for which the “activity, negative = inhibition” value was 5.33%.
On the same count and under the same terms, for `O=C(NCC1CN(c2ccc(N3CCOCC3=O)cc2)C(=O)O1)c1ccc(Cl)s1` (stereo not given) the value was 3.02% [at 28.5 µM].
As for `COc1cc(O)cc(O)c1`, the “activity, negative = inhibition” value was 77.6% [at 28.5 µM].
Same read-out and setting: for `COc1ccc([C@@H]2Sc3ccccc3NC(=O)[C@@H]2O)cc1` the value was -3.01% [at 28.5 µM]; for `Nc1ccc(Cl)cc1[N+](=O)[O-]`, 13%.
For the molecule `Oc1ccc(C2CNCCc3c2cc(O)c(O)c3Cl)cc1` (stereo not given), the Potency is 259 nM (active).
In the case of `Nc1cnn([C@@H]2O[C@H](CO)[C@@H](O)[C@H]2O)c(=O)n1`, the “activity, negative = inhibition” value was 19.4%.
Same read-out and setting: next, `CCCCCc1ccc(N)cc1`: 8.81%.
Still for that read-out and setting: for `C=CC(=O)O` the value was 3.24% [at 28.5 µM]; for `COCCOC(=O)C1=C(C)NC(C)=C(C(=O)OC/C=C/c2ccccc2)C1c1cccc([N+](=O)[O-])c1` (stereo not given), 9.58% [at 28.5 µM].
Same read-out and setting: for `O=C(O)CCC(=O)C(=O)O` the value was 4.97%.
With `CC(C)(O)C(=O)c1ccccc1`, the “activity, negative = inhibition” value is 3%.
Regarding `Cc1c(C)n(CCN(C)C)c2ccc(C(=O)OCCN(C)C)cc12`, the “activity, negative = inhibition” value is 1.3% [at 28.5 µM].
As for `O=S1(=O)CC(Cl)(Cl)C(Cl)(Cl)C1`, the “activity, negative = inhibition” value is 10.3%.
Still for that read-out and setting: for `Cc1nc(C2CCCCC2)c(-c2ccc(S(N)(=O)=O)c(F)c2)o1` the value was 9.44% [at 28.5 µM]; for `CCn1ccnc1CC1COc2ccccc2O1` (stereo not given), 32.3% [at 28.5 µM]; for `C=C[Si](C)(C)O[Si](C)(C)C=C`, -7.59%.
`CCCCCCCCCCc1ccccc1`: the “activity, negative = inhibition” value is 31.1%.
With `CCCCCCCCCCCCCCCCCCOCCO`, the activity, negative = inhibition was -22.3% [at 12.7 µM].
On the same count and under the same terms, for `O=C(O)CCCc1ccccc1` the value was -13.6% [at 28.5 µM]; for `O=c1[nH]c(=O)n([C@H]2O[C@H](CO)[C@@H](O)[C@@H]2O)cc1/C=C\Br`, 33.2% [at 28.5 µM]; for `CC(C=O)Cc1ccc(C(C)C)cc1` (stereo not given), -1.35%.
For `CN1CCN(c2cc3c(cc2F)c(=O)c(C(=O)O)cn3-c2ccc(F)cc2)CC1`, the “activity, negative = inhibition” value is 42% [at 28.5 µM].
The same measure, in the same setting: for `CC(=O)c1cccnc1` the value was 25.4%; for `CCCC(C)c1ccccc1O` (stereo not given), -28.3%; for `CCCCN1C=CN(C)C1`, -10.9% [at 12.7 µM].
The same measure, in the same setting: for `Cc1ccc(C=O)s1` the value was -0.434%; for `CCCCCCCCCOC(C)=O`, 11.8%.
Same read-out and setting: for `CC(=O)OC(C)=O` the value was 6.75%; for `CCOCC(O)COc1ccc(NC(=O)CC[S+](C)C)cc1` (stereo not given), -11.3% [at 28.5 µM]; for `O=[N+]([O-])c1ccc(CO)cc1`, 12.7%.
Take `C=CCc1ccccc1OCC(O)CNC(C)C` (stereo not given): the “activity, negative = inhibition” value was -5.78% [at 28.5 µM].
Take `CCCCCCCCCCOc1cc2c(=O)c(C(=O)OCC)c[nH]c2cc1OCC`: the activity, negative = inhibition is 23.4% [at 5.62 µM].
`CN(C)C(=O)Nc1ccc(Oc2ccc(Cl)cc2)cc1`: the “activity, negative = inhibition” value is -18.9%.
Same read-out and setting: for `CCCC(C)C` the value was 6.17%.
`CCOC(=N)CC(=O)OCC`: the “activity, negative = inhibition” value is 8.71%.
Still for that read-out and setting: next, `Nc1cc(C(F)(F)F)ccc1S`: -5.18% [at 28.5 µM].
